# From PubChem BioAssay (Tox21)
# Several values for one entry are separate records, joined by “and”; a condition that tells them apart may be missing. Equal entries are not always repeated. Results filed as inconclusive are left out. Entries that show only a call come without a potency. Where a structure was tested more than once in an assay, its records may differ in their call. Activity calls are given as the source filed them. Calls follow the shape of the dose curve; as a rule, active = well fitted curve in the direction sought with a large enough effect in the repeat runs; inconclusive = weak or mixed curves; inactive = no such curve, though single readings can be large; an effect the other way counts as inactive or inconclusive.
# Assay: qHTS assay to identify small molecule antagonists of the thyroid receptor (TR) signaling pathway - cell viability counter screen (AID 743064); also: nearly all actives have a fitted effect of over 50% in size
# Details: GH3.TRE-Luc viability, CellTiter-Fluor, 24 h; series mostly up to 70.3 µM
# Method in brief: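 Fluorescence from CellTiter-Fluor, added after 23.5 h exposure at 37 °C, reported viability of GH3.TRE-Luc cells co-treated with compound and 1 nM T3. Measured in the same wells as the luciferase TR readout.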
# Potency is read from the fitted curve at half-maximal effect.
row,SMILES,Potency
1,CCCCCCOC(C)=O,inactive
2,CC(=O)[C@@]1(O)CC[C@H]2[C@@H]3CCC4=CC(=O)CC[C@]4(C)[C@H]3CC[C@@]21C,inactive
3,O=S(=O)(O)c1cc(S(=O)(=O)O)c2c(N=Nc3ccccc3)c(O)ccc2c1,27.4 µM (active) and 68.6 µM (active)
4,Clc1ccc(Cl)c(Cl)c1Cl,inactive
5,COC(=O)Nc1nc2ccc(Sc3ccccc3)cc2[nH]1,0.202 µM (active)
6,CN(C)c1cccc(O)c1,inactive
7,COC(=O)c1ccc(C(=O)OC)cc1,inactive
8,O=[N+]([O-])C(CO)(CO)CO,inactive
9,O=C(c1ccc(O)cc1)c1ccc(O)cc1O,inactive
10,c1ccc2[nH]cnc2c1,inactive
11,O=C1CCCCC1,inactive
12,CCCCCCCCCCC=CC1CC(=O)OC1=O (stereo not given),inactive
13,C=C1CC[C@H](O)CC1=C/C=C1\CCC[C@]2(C)[C@@H]([C@H](C)/C=C/[C@H](C)C(C)C)CC[C@@H]12,60.6 µM (active)
14,CCOC(=O)[C@H](CCc1ccccc1)N[C@@H](C)C(=O)N1Cc2ccccc2C[C@H]1C(=O)O,inactive
15,CC#C[C@]1(O)CC[C@H]2[C@@H]3CCC4=CC(=O)CCC4=C3[C@@H](c3ccc(N(C)C)cc3)C[C@@]21C,9.44 µM (active) and 34.4 µM (active)
16,CCCCOCCOCCOC(=O)CCCCC(=O)OCCOCCOCCCC,inactive
17,CCCCCCCCCCCCN,inactive and 24.3 µM (active)
18,CCCCC(CC)COC(C)=O (stereo not given),inactive

row,SMILES,Potency
1,O=C(Cl)c1c(Cl)c(Cl)c(C(=O)Cl)c(Cl)c1Cl,inactive
2,O=C(Oc1ccccc1)c1ccc(O)cc1,inactive
3,O=[N+]([O-])c1cccc(Cl)c1,inactive
4,Cc1cc(NS(=O)(=O)c2ccc(N)cc2)no1,inactive
5,Cc1cc(O)cc(C)c1Cl,inactive
6,Cc1cc(O)c2c(c1)C(=O)c1cc(O)cc(O)c1C2=O,inactive and 30.6 µM (active)
7,CC1COc2ccccc2N1C(=O)C(Cl)Cl (stereo not given),9.67 µM (active) and 19.3 µM (active)
8,CCC(=O)O,inactive
9,CC(=O)CCc1ccccc1,inactive
10,O=[N+]([O-])c1cc(N(CCO)CCO)ccc1NCCO,61 µM (active)
11,O=S(=O)(Oc1ccc(Cl)cc1Cl)c1ccccc1,inactive
12,Cc1ccc(N)c(S(=O)(=O)O)c1,inactive
13,NC(=O)NNc1ccccc1,inactive
14,CCCCC/C=C\C/C=C\CCCCCCCC(=O)OC,inactive
15,CCOC(=O)/C=C\C(=O)OCC,inactive
16,CC1=C(CC(=O)O)c2cc(F)ccc2/C1=C\c1ccc(S(C)=O)cc1 (stereo not given),inactive
17,CC(C)NCC(O)COc1cccc2ccccc12 (stereo not given),30.6 µM (active)

# Assay: qHTS assay to identify small molecule antagonists of the thyroid receptor (TR) signaling pathway (AID 743065); also: nearly all actives have a fitted effect of over 55% in size
# Details: GH3.TRE-Luc, T3-stimulated luciferase inhibition, 23.5 h; series mostly up to 70.3 µM
# Method in brief: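 GH3.TRE-Luc rat pituitary cells carrying two TR response elements driving luciferase were plated for 4 h, given compound plus 1 nM T3 (final), and incubated 23.5 h at 37 C. ONE-Glo luminescence measured reporter inhibition; CellTiter-Fluor fluorescence tracked cytotoxicity.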
row,SMILES,Potency
1,O=S(=O)(O)c1cc(S(=O)(=O)O)c2c(N=Nc3ccccc3)c(O)ccc2c1,inactive
2,Clc1ccc(Cl)c(Cl)c1Cl,inactive
3,COC(=O)Nc1nc2ccc(Sc3ccccc3)cc2[nH]1,202 nM (active) and 217 nM (active)
4,CN(C)c1cccc(O)c1,inactive
5,CC1=CC[C@H]2C[C@@H]1C2(C)C,inactive
6,COC(=O)c1ccc(C(=O)OC)cc1,inactive
7,O=[N+]([O-])C(CO)(CO)CO,inactive
8,CC(C)(C)C1CCC(O)CC1 (stereo not given),inactive
9,O=C(c1ccc(O)cc1)c1ccc(O)cc1O,inactive
10,c1ccc2[nH]cnc2c1,inactive
11,O=C1CCCCC1,inactive
12,C=C1CC[C@H](O)CC1=C/C=C1\CCC[C@]2(C)[C@@H]([C@H](C)/C=C/[C@H](C)C(C)C)CC[C@@H]12,26.6 µM (active) and 54 µM (active) and 54.5 µM (active)
13,CCOC(=O)[C@H](CCc1ccccc1)N[C@@H](C)C(=O)N1Cc2ccccc2C[C@H]1C(=O)O,inactive
14,CC#C[C@]1(O)CC[C@H]2[C@@H]3CCC4=CC(=O)CCC4=C3[C@@H](c3ccc(N(C)C)cc3)C[C@@]21C,4.73 µM (active) and 24.3 µM (active)
15,C=C(C)C(=O)OCCC[Si](OC)(OC)OC,inactive
16,CCCCOCCOCCOC(=O)CCCCC(=O)OCCOCCOCCCC,inactive
17,CCCCC(CC)COC(C)=O (stereo not given),inactive
18,O=C(Cl)c1c(Cl)c(Cl)c(C(=O)Cl)c(Cl)c1Cl,inactive
19,O=C(Oc1ccccc1)c1ccc(O)cc1,inactive
20,O=[N+]([O-])c1cccc(Cl)c1,inactive
21,Cc1cc(NS(=O)(=O)c2ccc(N)cc2)no1,inactive
22,Cc1cc(O)cc(C)c1Cl,inactive
23,Cc1cc(O)c2c(c1)C(=O)c1cc(O)cc(O)c1C2=O,23.8 µM (active) and 15.4 µM (active)
24,CC1COc2ccccc2N1C(=O)C(Cl)Cl (stereo not given),8.62 µM (active) and 15.3 µM (active)
25,CC(=O)CCc1ccccc1,inactive
26,O=S(=O)(Oc1ccc(Cl)cc1Cl)c1ccccc1,inactive
27,Cc1ccc(N)c(S(=O)(=O)O)c1,inactive
28,NC(=O)NNc1ccccc1,inactive
29,CC1=C(CC(=O)O)c2cc(F)ccc2/C1=C\c1ccc(S(C)=O)cc1 (stereo not given),inactive
30,CC(C)NCC(O)COc1cccc2ccccc12 (stereo not given),61.8 µM (active) and 54.5 µM (active)
